The campaign covered roughly 69,000 compounds. About 8,600 (12%) showed an effect of 50% or more. The full list was thinned out, with strong results kept by preference.

This experiment relates to Plasmodium berghei. The experiment in a line: Screen against P. berghei liver stage (PbLuc), transformed with Luciferase, at 10uM. It is filed as functional, HepG2. Conditions: tested at 10 uM.
As to `O=C(Nc1ccc2c(c1)C(=O)NC2=O)c1ccc(Cl)s1`, the INHIBITION is -93.6%.

Turning to `Cc1ccc(O)c(CNc2cccc(CN3CCN(C)CC3)c2)n1`, the INHIBITION was determined as 13.9%. As to `CCCc1nc(C)c(C(=O)NCCNc2ncccc2C#N)s1`, the INHIBITION was -24.2%. As for `C[C@@H]1CN(c2nc(N)nc3c2CCC3)CC[C@@]1(O)C1CCC1`, the INHIBITION was 83.3%.

`O=C(c1cccnc1)N1CCC2(CCN(C(=O)N3CCCC3)CC2)C1`: the INHIBITION stood at 61.1%. To `Cc1nn(C)c2c(NCc3ccncc3)nc(C3CC3)nc12` belongs -6.91%; to `Cc1cc(CN2CC[C@H]3C(=O)N(c4ccccc4)CCO[C@H]3C2)no1`, -33.5%; to `COC[C@@H]1CCC[C@]12CN(Cc1ccco1)CCO2`, 8.67%. For `CCOc1ccccc1OC1CCN(C(=O)c2csnn2)CC1`, the INHIBITION is given as 15.3%. To `CC(C)c1nc(CNc2ccc(CNS(C)(=O)=O)cc2)cs1` belongs -72.8%; to `CCC(C(=O)NC1CCCCC1)n1cccc(OC)c1=O` (stereo not given), -1.83%. With `CCCNCc1ccc(-c2ccnc3[nH]ccc23)cc1`, the INHIBITION is 78.8%. For `Cn1cnc2c(-c3cccnc3)nc(C3CCNCC3)cc21` the value was 48.4%. Consider `CCNC(=O)CNC(=O)Nc1c(F)cc(F)cc1-c1ccccc1`, for which the INHIBITION came to 7.77%.

As to `CC(=O)N1CCN(c2cncc(C3CCNCC3)n2)CC1`, the INHIBITION is listed as 16.5%. With `Cc1ccc(Oc2nccnc2C2CCN(C(=O)C(C)(C)N)CC2)cc1`, the INHIBITION came out at 33.7%. As to `c1cnc(N2CC3(CCN(Cc4cccnc4)C3)C2)nc1`, the INHIBITION is listed as 13.7%. Regarding `COc1ccc(CNC(=O)c2nc3c(s2)CCN(C(C)=O)CC3)cc1`, the INHIBITION is reported as 34.6%. `O=C(c1cc2cc(I)ccc2[nH]1)N1CCC(Nc2cccnn2)CC1`: the INHIBITION is reported as 9.54%. For `CN1CCCN(c2cnn(Cc3ccc(C(C)(C)C)cc3)c(=O)c2)CC1` the value was 15.7%; for `COc1cccc(CC(=O)NC(C)c2nc3cccnc3n2C(C)C)c1` (stereo not given), -17.7%.

For the compound `CC(C)NC1CCc2c(ccc(=O)n2CCN2CCOCC2)C1` (stereo not given), the INHIBITION stood at 73.2%.

As for `COCCN(Cc1cccs1)c1nc(CCN)nc2ccccc12`, the INHIBITION was determined as -17.3%. For the compound `CN(C)CCN1CCO[C@@H]2CCN(C(=O)c3cccn3C)CC[C@H]21`, the INHIBITION came out at -16.2%. Consider `Cc1cc(C)n(CCCN(C)c2cc(C3CC3)ncn2)n1`, for which the INHIBITION is given as 8.7%. As to `CC(C)CN(C(=O)Nc1cccc(C(=O)N(C)C)c1)C1CC1`, the INHIBITION was determined as 38.5%. Regarding `Cc1ccc(C(=O)NCC(c2cnn(C)c2)N(C)C)c(O)c1` (stereo not given), the INHIBITION was determined as 1.19%. Regarding `CNS(=O)(=O)c1ccc(C(=O)NCCNc2ncccn2)cc1`, the INHIBITION is 33%.

Take `CN1CCc2[nH]nc(C(=O)N3CCC4(CCCO4)CC3)c2C1`: the INHIBITION came out at 71.2%. For `CCc1ccc(C(=O)NC2CCN(c3ccn(C)n3)C2)o1` (stereo not given), the INHIBITION was found to be 62.4%.

Take `CCOC(=O)CNc1nc(COC)nc2c1cnn2C`: the INHIBITION is recorded as -4.23%. In the case of `CCn1nc(C)c2nnn(CC(=O)Nc3ccccc3)c(=O)c21`, the INHIBITION is 49.9%. For `Cc1nc(C2CCCN2C(=O)c2ccccc2)ncc1C(N)=O` (stereo not given) the value was 40.4%; for `CC(C)(C)CC(=O)NCC(=O)Nc1ccn(Cc2ccccc2)n1`, 21.6%; for `CC1CCN(C(=O)c2cnc(CC3CCCN(C)C3)cn2)CC1` (stereo not given), 24.4%.

With `COCC1c2nnn(CC3CC3)c2CCN1C(=O)c1sccc1C` (stereo not given), the INHIBITION is 72.3%. To `Cc1nnnn1-c1cc(NCc2cc(C#N)ccc2F)ccc1F` belongs 32.3%; to `Cc1cnn(CC2CN(Cc3ccc(-n4cccn4)cc3)CCO2)c1` (stereo not given), 40%; to `CNC(=O)c1cnn2c(C3CCCN3C)ccnc12` (stereo not given), -6.73%.

Turning to `CN(C1CCN(c2ccccn2)CC1)S(=O)(=O)N1CCOCC1`, the INHIBITION was determined as 55.4%. Regarding `COCCn1c2c(ccc1=O)CC(NS(C)(=O)=O)CC2` (stereo not given), the INHIBITION came out at 58.6%.

Take `COCC1CN(C(=O)[C@H]2CCCO2)Cc2nnn(CC3CC3)c21` (stereo not given in full): the INHIBITION is -4.99%. Take `CC(C)N1Cc2c(C(=O)N3CCOCC3)nn(C)c2C1`: the INHIBITION turned out to be 6.82%.

As for `c1csc(CN2CCOCC3(CCN(C4CCOCC4)C3)C2)c1` (stereo not given), the INHIBITION is reported as 11.6%.

For the compound `Cc1c(O)cccc1C(=O)N1CCCC2(C1)C(=O)N(C)c1ccccc12` (stereo not given), the INHIBITION is reported as 17.7%. For `Cc1nn(C)cc1C(=O)N1CCCC(n2cncn2)C1` (stereo not given), the INHIBITION is listed as 9.14%. Turning to `CC(C)c1nc(CN2CCOC(Cn3cccn3)C2)no1` (stereo not given), the INHIBITION stood at -38.7%. Consider `CS(=O)(=O)N1C[C@@H](F)[C@@H](OCc2nc3ccccc3o2)C1`, for which the INHIBITION stood at 41.1%. To `NCCC(=O)N1CCC2(CC1)CN(C(=O)Cc1ccc(Cl)cc1)CCO2` belongs 64.8%; to `Cn1cc(CN2CCc3nc4ccccc4c(=O)n3CC2)cn1`, -10.2%; to `Cc1cc(N2CCC(N(C)C(=O)c3ccccc3)CC2)nc(C)n1`, 2.3%. Consider `O=C(c1ccc2c(c1)CCC2)N1CC[C@H](O)[C@]2(CCCO2)C1`, for which the INHIBITION is reported as 32.3%. Take `CS(=O)(=O)NCc1cnc2n1CCN(Cc1cccnc1)CC2`: the INHIBITION came out at 15.4%.

In the case of `Cc1ccc(S(=O)(=O)n2ccn(C(=O)CC(C)C)c2=O)cc1`, the INHIBITION was 40%.

In the case of `CCOC(=O)CC(c1cccc(OC)c1OC)c1c(C)[nH][nH]c1=O` (stereo not given), the INHIBITION stood at 3.6%. For the compound `Cc1cc(CN2C[C@@H]3COC[C@]3(CNC(=O)c3ccco3)C2)no1`, the INHIBITION is listed as 20.6%. As for `COC(=O)CCC(=O)N1CCc2nc(C(=O)N(C)C)sc2CC1`, the INHIBITION amounted to 79.2%. For the compound `Cc1nc(C(=O)N(C)C2CC(=O)N(Cc3ccccc3)C2=O)cs1` (stereo not given), the INHIBITION is on record as 8.51%.

Turning to `CNC(=O)[C@@H](C1CCCCC1)N1CCC[C@H]1C(=O)NCCN1CCCC1`, the INHIBITION is given as 0.112%. In the case of `CC(C)Oc1ccc(CN2CCCC(N3CCOCC3)C2)cc1CO` (stereo not given), the INHIBITION stood at 82.9%. For `Cc1cc(S(C)(=O)=O)c(C)c(S(=O)(=O)NC2CCCC2)c1`, the INHIBITION is recorded as -1.28%. On to `CC(C)(C)c1coc([C@@H]2COCCN2Cc2ccccc2)n1`, for which the INHIBITION is given as 3.25%. `CNC(=O)CN(C)C(=O)c1ccc(-c2nc(C)cs2)cc1`: the INHIBITION is on record as 40.7%.

Consider `CC[C@H](C)[C@H](N)C(=O)Nc1nc(-c2cnc(N(C)CCO)nc2)cs1`, for which the INHIBITION stood at -37.5%.

Consider `Cc1nc(C2CCCN2Cc2ccc(S(=O)(=O)N(C)C)o2)no1` (stereo not given), for which the INHIBITION was 22.3%. To `O=C1[C@@H]2CN(c3ncnc4[nH]ccc34)C[C@]2(C(=O)O)CN1CC1CC1` belongs 36.6%; to `c1ccc2nc(N3CCOC(Cn4cncn4)C3)cnc2c1` (stereo not given), -44.3%. To `CCNCc1ccc(OCc2ccc3c(c2)OCCO3)cc1` belongs 67.3%. For `Cc1[nH]/c(=N\C(=O)c2csc(NCC(C)C)n2)sc1C` the value was 89.6%. Consider `Cc1ccccc1CC(C)(C)NC(=O)CCOc1cccc(C(N)=O)c1`, for which the INHIBITION worked out at 69.7%. With `CN(CCc1ccncc1)Cc1nccn1Cc1ccccc1`, the INHIBITION is 11.6%. To `Cc1csc2ncc(-c3ccnc(NC4CCOCC4)n3)c(=O)n12` belongs -9.27%; to `Cc1ncc(-c2ccnc(N3CCC[C@@H]3CO)n2)c(-c2cccnc2)n1`, 20.4%; to `CCOCCN1CCN(CCc2ccc3c(c2)CCO3)CC1`, 67.6%. As to `CC(C)(C)C(=O)NCCc1cc2nc(-c3ccncc3)ccn2n1`, the INHIBITION is reported as 24.44%.

Regarding `COC(=O)CN1Cc2cc3c(cc2NCCC1=O)OCO3`, the INHIBITION stood at 41.1%. Turning to `Cc1ccc(CC2COCCN(S(=O)(=O)c3ccccc3)C2)nc1` (stereo not given), the INHIBITION is on record as 1.62%.

As for `O=C(NCCc1ccn(-c2ccccc2)n1)N1CCSCC1`, the INHIBITION was determined as 62.9%. For `CS(=O)(=O)c1ccccc1C(=O)NCCCN1CCc2ccccc2C1` the value was 52.1%; for `CC(=O)NCCNC(=O)c1cccc(Cn2nc(C)cc2C)c1`, -18.9%; for `CCN1CCO[C@@H]2CN(C(=O)c3cocn3)C[C@@H]2C1`, 18.7%. Take `COC(=O)C(C)Sc1nnnn1C1CCOCC1` (stereo not given): the INHIBITION is on record as 23.6%. For `c1ccc(N2CCC3(CCCN(c4ncccn4)C3)C2)nc1` (stereo not given) the value was -56.2%. With `Nc1nc2c(c3c1C(=O)NC3=O)CCC2`, the INHIBITION is 41.9%. For `CN(Cc1ncc(-c2ccccc2)o1)C1CCCN(c2cccnn2)C1` (stereo not given), the INHIBITION is reported as 43.2%.

In the case of `CC(C)(C)OC(=O)N1CCCc2ccc(NCc3ncc[nH]3)cc21`, the INHIBITION is given as 51.8%.

Take `O=C(c1ccncc1)N1CCC(c2nc(O)cc(-c3cccnc3)n2)C1` (stereo not given): the INHIBITION came to 48.9%. With `COCCNC(=O)C1CN(Cc2cccc(C)n2)Cc2ccnn2C1` (stereo not given), the INHIBITION is listed as 7.77%. For `Cc1oncc1C(=O)NCC1(O)CCc2ccccc2C1` (stereo not given) the value was 67.1%. For the compound `COC(=O)C(C)N1CCCc2cc(OC)ccc2C1` (stereo not given), the INHIBITION was found to be 59.2%. `NC(=O)CCC1CCCN(c2ccc3ccc(F)cc3n2)C1` (stereo not given): the INHIBITION amounted to -65.4%. On to `CCc1nc(C2CCCN2C(=O)c2c[nH]c(C)n2)no1` (stereo not given), for which the INHIBITION is on record as 26.1%. With `O=C(NCc1ccco1)N1CCCCC1c1nc(-c2ccncc2)no1` (stereo not given), the INHIBITION was found to be -31%. Consider `O=C(Nc1cnc(N2CCOCC2)nc1)c1ccc(C(F)(F)F)cc1`, for which the INHIBITION came out at 77.9%. Regarding `Cc1nccn1-c1ccc(C(C)NCc2cc[nH]n2)cc1` (stereo not given), the INHIBITION is reported as 50.8%.

Consider `CC(C)c1nnc2ccc(N3CCC(C(=O)NC4CC4)CC3)nn12`, for which the INHIBITION was -18.9%. As to `Cc1ccc2[nH]c(C3CCN(C)CC3)nc2c1`, the INHIBITION is given as -17.9%. As to `CS(=O)(=O)NCc1cc(=O)n2c(n1)CN(CC1CC1)CCC2`, the INHIBITION was 37.6%. In the case of `CC(NCc1cccc2c1OCCO2)c1cc2c(cc1Br)OCCO2` (stereo not given), the INHIBITION was 4.15%. With `CC(=O)NCC(=O)N1CCC(c2cncc(Oc3cccnc3)n2)CC1`, the INHIBITION was 9.93%. Take `O=C(Nc1ccccc1)N1CCC2(CC(=O)N(c3ccsc3)C2)C1` (stereo not given): the INHIBITION stood at -12.2%. With `CCOc1ccc(Br)cc1-c1cc(N)[nH]n1`, the INHIBITION was -21.3%. Regarding `Cc1ccc(-c2nnn(CCN3C(=O)CCC3=O)n2)cc1`, the INHIBITION is recorded as -47.1%. To `CC(=O)N1C[C@H](c2cc(O)nc(C)n2)[C@@H](c2ccccc2F)C1` belongs 12.45%. Consider `CC(C)c1noc(-c2ccnc(-n3cnc(C(=O)O)c3)c2)n1`, for which the INHIBITION was -8.35%. To `Cc1ccccc1C(=O)N1CC[C@@H]2CN(c3ncccn3)CCO[C@@H]2C1` belongs 47.4%; to `Cc1ccc(-c2cnnc(N3CCCC3c3nccs3)n2)o1` (stereo not given), 12.6%. For `CN1CCC(CNC(=O)CCSc2ccc3c(c2)OCCO3)C1` (stereo not given) the value was 28.5%; for `Cc1ccc(-c2cc(CNCCn3cc(C)cn3)on2)cc1`, 60.4%. For `Cc1ccc(F)c2c1CCCN2CC(=O)NC1CCS(=O)(=O)C1` (stereo not given) the value was 45%.

The values are drawn from ChEMBL document CHEMBL4513216, “Probing the Open Global Health Chemical Diversity Library for Multistage-Active Starting Points for Next-Generation Antimalarials” (ACS Infect Dis, 2020).
